# Assay results published in PubChem BioAssay (Tox21).
# A number with no mark means an inactive call. Results filed as inconclusive are left out. A call without a number means that no potency is given here. The source made the active and inactive calls. Unless noted, calls follow the shape of the dose curve; as a rule, active = well fitted curve in the direction sought with a large enough effect in the repeat runs; inconclusive = weak or mixed curves; inactive = no such curve, though single readings can be large; an effect the other way counts as inactive or inconclusive.
# Legend:
# [1] = qHTS RealTime-Glo MT Cell Viability Assay in HEK293 cells - 8 hour (AID 1224887); also: top concentration of the series differs between compounds; nearly all actives have a fitted effect of over 50% in size
# Procedure, shortened: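 Real-time viability in HEK293: signal arises when living cells convert a prosubstrate for NanoLuc in the medium, so luminescence tracks viable cell number. Compound (23 nL, DMSO) added 5 h post-seeding; kinetic reads at 0–40 h, 37 C.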
# [2] = A CellTox Green Cytotoxicity Assay to monitor cytotoxicity in HEK293 cells - 16 hour (AID 1224888); also: nearly all actives have a fitted effect of over 35% in size
# Procedure, shortened: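 Cells (HEK293, 600/well) and dye reagent are dispensed together. After 5 h at 37 C, 23 nL compound is pinned in. Plates stay at 37 C for 40 h with fluorescence read at 0h, 8h, 16h, 24h, 32h and 40h.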
# [3] = qHTS RealTime-Glo MT Cell Viability Assay in HepG2 cells - 0 hour (AID 1224889); also: nearly all actives have a fitted effect of over 50% in size
# Procedure, shortened: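 HepG2 cells were seeded at 600 cells/well together with NanoLuc luciferase and a cell-permeant prosubstrate, preincubated 5 h at 37 C/5% CO2, then pin-dosed with compounds in DMSO. Nonlytic luminescence from viable cells was read at each time point.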
# [4] = qHTS assay to identify small molecule antagonists of the estrogen receptor alpha (ER-alpha) signaling pathway using the BG1 cell line in the presence of 0.1 nM 17-beta-estradiol - cell viability counter screen (AID 1259241); also: nearly all actives have a fitted effect of over 40% in size
# Procedure, shortened: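 VM7Luc4E2 cells (endogenous full-length ER-alpha, 4xERE-luciferase), cultured 5 days in charcoal-stripped serum, exposed to compounds with 0.1 nM 17beta-estradiol (final) for 22 hr at 37C. Viability read in same wells as live-cell protease fluorescence after 30 min.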
# [5] = qHTS assay to identify small molecule antagonists of the androgen receptor (AR) signaling pathway using the MDA cell line in the presence of 0.5 nM R1881 - cell viability counter screen (AID 1259242); also: nearly all actives have a fitted effect of over 45% in size
# Procedure, shortened: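 Steps: plate MDA-kb2 cells, rest 5 hr at 37C without CO2; pin in compounds in DMSO; add R1881 to 0.5 nM final; incubate 16 hr; add CellTiter-Fluor, 30 min; read fluorescence.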
# [6] = qHTS assay to identify small molecule HDAC inhibitors (AID 1259364);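 also: wild-type HCT-116 cells with endogenous class I/II HDAC activity; top concentration of the series differs between compounds; nearly all actives have a fitted effect of over 45% in size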
# Procedure, shortened: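 Cells (HCT-116, wild type) are seeded at 1,500 per well, incubated overnight, treated with compound in DMSO for 2 hr, then developed with HDAC-Glo I/II reagent for 30 min at room temperature.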
# [7] = qHTS assay to identify small molecule HDAC inhibitors - cell viability counter screen (AID 1259365); also: series mostly up to about 92 µM; nearly all actives have a fitted effect of over 50% in size
# Procedure, shortened: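 Wild-type HCT-116 cells, 1,500/well, cultured overnight, then compound-treated 2 h at 37 C. Viability measured as ATP luminescence with CellTiter-Glo after 30 min at room temperature.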
# [8] = qHTS assay to identify small molecule agonists of the sonic hedgehog signaling (Shh) pathway - cell viability counter screen (AID 1259366); also: nearly all actives have a fitted effect of over 50% in size
# Procedure, shortened: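 NIH/3T3-derived Gli1-Luc reporter cells, 2,000 per well, received compound after 4 h and were treated about 23 h at 37C. Viability measured in the same wells by CellTiter-Fluor fluorescence after 1 h.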
# [9] = qHTS assay to identify small molecule antagonists of the sonic hedgehog signaling (Shh) pathway - cell viability counter screen (AID 1259367); also: nearly all actives have a fitted effect of over 55% in size
# Procedure, shortened: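 CellTiter-Fluor signal in conditioned medium-stimulated 3T3 Gli1-Luc cells, 23 hr compound exposure, 37C.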
# [10] = qHTS assay to identify small molecule agonists of the sonic hedgehog signaling (Shh) pathway (AID 1259368; calls by dose curve;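 also: NIH/3T3-derived 3T3Gli1-Luc cells carrying a stable Gli1-driven firefly luciferase reporter; series mostly up to about 92 µM; nearly all actives have a fitted effect of over 15% in size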)
# Procedure, shortened: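 Cells of a mouse NIH/3T3 clone stably expressing luciferase under the Gli1 transcriptional response element are exposed to test chemicals for 24 hr at 37 C. Pathway activation is detected as a rise in luminescence.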
# [11] = qHTS assay to identify small molecule antagonists of the sonic hedgehog signaling (Shh) pathway (AID 1259369; calls by dose curve; also: nearly all actives have a fitted effect of over 45% in size; also: potency is read from the fitted curve at half-maximal effect)
# Procedure, shortened: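 Cells are plated and held 4hr at 37 C, compounds (DMSO) are pinned in, conditioned medium is added to stimulate the pathway, and after 24hr luciferase reagent is added for 30min before luminescence is read.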
# [12] = target: Estrogen receptor beta (Homo sapiens) (UniProt Q92731); test: qHTS assay to identify small molecule agonists of the estrogen receptor beta (ER-beta) signaling pathway (AID 1259377; active = well fitted activation curve with a large enough effect in the signal ratio in the repeat runs, not every such curve was filed as active; the % refers to the signal ratio)
# Sequence of Estrogen receptor beta (Homo sapiens) (Q92731 whole entry, looked up): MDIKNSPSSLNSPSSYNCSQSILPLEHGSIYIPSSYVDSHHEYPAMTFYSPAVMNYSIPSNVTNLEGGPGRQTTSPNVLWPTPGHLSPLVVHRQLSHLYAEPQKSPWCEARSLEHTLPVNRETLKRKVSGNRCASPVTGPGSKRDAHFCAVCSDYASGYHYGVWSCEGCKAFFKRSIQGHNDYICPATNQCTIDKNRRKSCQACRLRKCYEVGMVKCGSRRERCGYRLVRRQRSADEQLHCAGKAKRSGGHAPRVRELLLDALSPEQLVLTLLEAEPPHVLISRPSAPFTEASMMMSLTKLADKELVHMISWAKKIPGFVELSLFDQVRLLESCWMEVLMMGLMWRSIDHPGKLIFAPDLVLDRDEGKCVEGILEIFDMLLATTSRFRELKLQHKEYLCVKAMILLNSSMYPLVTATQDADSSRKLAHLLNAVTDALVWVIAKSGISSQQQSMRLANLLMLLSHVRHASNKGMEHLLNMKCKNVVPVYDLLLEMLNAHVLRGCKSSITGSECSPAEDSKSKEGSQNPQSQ
# Procedure, shortened: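 ER-beta-UAS-bla HEK293T cells in medium with 2% charcoal-stripped FBS were exposed to compounds for 16 h at 37C. Beta-lactamase reporter activity was read as fluorescence after 2 h with LiveBLAzer B/G FRET substrate at room temperature.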
# [13] = qHTS assay to identify small molecule agonists of the androgen receptor (AR) signaling pathway in the presence of an antagonist - cell viability counter screen (AID 1259379); also: nearly all actives have a fitted effect of over 25% in size; also: potency is read from the fitted curve at half-maximal effect
# Procedure, shortened: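 Cytotoxicity is assessed by CellTiter-Fluor in MDA-kb2 cells carrying an MMTV-driven luciferase reporter. Cells receive 3.0uM nilutamide plus compounds at 15 concentrations and incubate 16 hr at 37C without CO2 before fluorescence reading.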
# [14] = qHTS assay to identify small molecule agonists of the estrogen receptor beta (ER-beta) signaling pathway - cell viability counter screen (AID 1259380); also: nearly all actives have a fitted effect of over 30% in size
# Procedure, shortened: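 Cytotoxicity is measured in parallel with the reporter screen: after 16 hr compound exposure at 37C and a 2 hr LiveBLAzer step, CellTiter-Glo is added to the same ER-beta-UAS-bla HEK293T wells and luminescence read after 30 min.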
# [15] = A CellTox Green Cytotoxicity Assay to monitor cytotoxicity in HepG2 cells - 8 hour (AID 1224890); also: nearly all actives have a fitted effect of over 45% in size
# Procedure, shortened: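 Cells and non-lytic dye reagent are dispensed together (600 HepG2 cells/well) and incubated 5 h before DMSO compound transfer. Kinetic fluorescence is then recorded in the same wells during 40 h at 37 C.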
# [16] = qHTS assay to identify small molecule phospholipidosis (PLD) inducers (AID 1259344; active = well fitted curve in the direction sought with a large enough effect; an effect the other way counts as inactive or inconclusive)
# Procedure, shortened: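 Accumulated phospholipid, stained red by LipidTOX during 24 h compound treatment of HepG2 cells at 37 C, is quantified from images as pit number and intensity, normalised per cell using Hoechst-stained nuclei.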
# [17] = target: Estrogen receptor beta (Homo sapiens) (UniProt Q92731); test: qHTS assay to identify small molecule antagonists of the estrogen receptor beta (ER-beta) signaling pathway (AID 1259378; active = well fitted inhibition curve with a large enough effect in the signal ratio in the repeat runs, not every such curve was filed as active; the % refers to the signal ratio)
# Procedure, shortened: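 Antagonist mode: compounds added to beta-lactamase reporter HEK293T ER-beta-UAS cells stimulated with E2 (1nM final), 16 hr at 37C. LiveBLAzer B/G FRET substrate, 2 hours room temperature, fluorescence read-out.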
# [18] = target: Androgen receptor (Homo sapiens) (UniProt P10275); test: qHTS assay to identify small molecule antagonists of the androgen receptor (AR) signaling pathway using the MDA cell line in the presence of 0.5 nM R1881 (AID 1259243); also: nearly all actives have a fitted effect of over 50% in size
# Sequence of Androgen receptor (Homo sapiens) (P10275 whole entry, looked up): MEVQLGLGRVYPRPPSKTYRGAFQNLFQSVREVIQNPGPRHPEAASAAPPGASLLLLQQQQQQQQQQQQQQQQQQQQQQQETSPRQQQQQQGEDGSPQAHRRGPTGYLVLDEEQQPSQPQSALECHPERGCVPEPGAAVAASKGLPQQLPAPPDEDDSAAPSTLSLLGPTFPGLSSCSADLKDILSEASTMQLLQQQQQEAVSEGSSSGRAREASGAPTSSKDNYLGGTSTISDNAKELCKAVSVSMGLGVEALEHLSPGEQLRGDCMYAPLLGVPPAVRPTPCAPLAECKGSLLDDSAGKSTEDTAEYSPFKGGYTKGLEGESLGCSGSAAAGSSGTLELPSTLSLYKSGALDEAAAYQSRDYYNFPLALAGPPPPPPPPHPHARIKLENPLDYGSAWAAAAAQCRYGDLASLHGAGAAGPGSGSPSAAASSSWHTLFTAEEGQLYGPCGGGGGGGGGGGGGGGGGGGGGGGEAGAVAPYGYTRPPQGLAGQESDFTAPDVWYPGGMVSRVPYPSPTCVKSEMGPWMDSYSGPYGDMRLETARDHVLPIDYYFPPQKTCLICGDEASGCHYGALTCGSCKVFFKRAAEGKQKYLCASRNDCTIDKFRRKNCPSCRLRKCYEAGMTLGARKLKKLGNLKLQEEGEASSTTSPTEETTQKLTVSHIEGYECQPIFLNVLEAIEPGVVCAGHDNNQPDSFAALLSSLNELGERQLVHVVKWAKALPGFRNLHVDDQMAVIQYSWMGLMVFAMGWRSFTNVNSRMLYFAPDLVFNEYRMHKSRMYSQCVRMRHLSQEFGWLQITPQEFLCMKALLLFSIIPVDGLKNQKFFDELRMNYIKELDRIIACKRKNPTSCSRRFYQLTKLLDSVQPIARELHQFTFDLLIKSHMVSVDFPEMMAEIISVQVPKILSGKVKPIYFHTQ
# Procedure, shortened: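 Stably transfected MDA-kb2 cells express luciferase from an MMTV promoter bearing both AR and GR response elements. Compounds plus 0.5 nM R1881 (final) were incubated 16 hr at 37C without CO2, then luminescence measured.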
# [19] = target: Estrogen receptor (Homo sapiens) (UniProt P03372); test: qHTS assay to identify small molecule antagonists of the estrogen receptor alpha (ER-alpha) signaling pathway using the BG1 cell line in the presence of 0.1 nM 17-beta-estradiol (AID 1259244); also: nearly all actives have a fitted effect of over 50% in size
# Sequence of Estrogen receptor (Homo sapiens) (P03372 whole entry, looked up): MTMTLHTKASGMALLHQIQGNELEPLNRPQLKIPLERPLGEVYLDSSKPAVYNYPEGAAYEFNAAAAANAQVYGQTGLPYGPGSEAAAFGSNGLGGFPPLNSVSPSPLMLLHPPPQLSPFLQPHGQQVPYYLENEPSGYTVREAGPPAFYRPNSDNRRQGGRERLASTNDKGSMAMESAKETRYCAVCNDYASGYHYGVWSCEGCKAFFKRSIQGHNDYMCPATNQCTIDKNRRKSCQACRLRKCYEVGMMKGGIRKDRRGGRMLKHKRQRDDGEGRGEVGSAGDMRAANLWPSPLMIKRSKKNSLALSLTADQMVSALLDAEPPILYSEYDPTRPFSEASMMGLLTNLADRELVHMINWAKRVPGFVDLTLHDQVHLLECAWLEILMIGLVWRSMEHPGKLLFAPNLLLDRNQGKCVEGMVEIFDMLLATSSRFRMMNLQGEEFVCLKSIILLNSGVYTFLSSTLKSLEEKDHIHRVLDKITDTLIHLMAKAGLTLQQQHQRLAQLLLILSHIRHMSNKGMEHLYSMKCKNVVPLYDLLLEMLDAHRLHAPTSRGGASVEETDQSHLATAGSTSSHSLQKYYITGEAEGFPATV
# Procedure, shortened: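 Antagonist mode: compounds in DMSO are pinned onto VM7Luc4E2 reporter cells, 0.1 nM final 17beta-estradiol is added, and after 22 h at 37C luciferase luminescence is measured with ONE-Glo.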
SMILES,Potency [1],Potency [2],Potency [3],Potency [4],Potency [5],Potency [6],outcome [7],Potency [8],Potency [9],outcome [10],Potency [11],Potency [12],Potency [13],outcome [14],Potency [15],outcome [16],outcome [17],outcome [18],Potency [19],PLD induction [16]
CNC(=O)C(c1ccccc1)c1ccccc1,inactive,inactive,inactive,inactive,inactive,inactive,inactive,inactive,inactive,inactive,inactive,inactive,inactive,inactive,–,–,–,–,–,–
Nc1ccc(S(=O)(=O)NC(=O)c2ccccc2)cc1,–,inactive,–,inactive,inactive,inactive,inactive,inactive,inactive,–,inactive,inactive,inactive,inactive,inactive,inactive,inactive,–,–,–
CCCOC(=O)CCCCC(=O)OCCC,inactive,inactive,inactive,inactive,inactive,inactive,inactive,inactive,inactive,inactive,inactive,inactive,inactive,inactive,inactive,–,–,–,–,–
O=C(O)c1ccccc1C(=O)OCc1ccccc1,–,inactive,inactive,inactive,inactive,inactive,inactive,inactive,inactive,inactive,inactive,–,inactive,inactive,inactive,–,–,inactive,–,–
CCCCC(=O)N(C)C,inactive,inactive,inactive,inactive,inactive,inactive,inactive,inactive,inactive,inactive,inactive,–,inactive,inactive,inactive,–,–,–,–,–
Cc1nc([N+](=O)[O-])cn1-c1ccc([N+](=O)[O-])cc1,–,inactive,inactive,inactive,inactive,inactive,inactive,inactive,inactive,inactive,inactive,–,inactive,inactive,inactive,inactive,–,–,inactive,–
CC(C)SCc1ccco1,–,inactive,inactive,inactive,inactive,inactive,inactive,inactive,inactive,–,inactive,inactive,inactive,–,inactive,–,inactive,–,inactive,–
c1ccccc1,inactive,inactive,inactive,–,–,inactive,inactive,inactive,inactive,inactive,inactive,–,inactive,inactive,inactive,–,–,–,–,–
c1ccc(CNc2ncnc3nc[nH]c23)cc1,–,inactive,inactive,inactive,inactive,–,inactive,inactive,inactive,inactive,inactive,inactive,inactive,inactive,inactive,–,inactive,–,–,–
COCC(=O)Nc1c(I)c(C(=O)NCC(O)CO)c(I)c(C(=O)N(C)CC(O)CO)c1I (configuration not stated),–,inactive,inactive,inactive,inactive,inactive,inactive,inactive,inactive,inactive,inactive,inactive,inactive,inactive,inactive,inactive,inactive,inactive,inactive,–
CCCCCCCCCCCCC,–,inactive,inactive,inactive,inactive,inactive,inactive,inactive,–,inactive,–,–,inactive,inactive,–,–,–,–,inactive,–
Nc1cc(Cl)cc(S(=O)(=O)O)c1O,inactive,–,inactive,inactive,inactive,inactive,inactive,inactive,–,inactive,inactive,–,inactive,inactive,–,–,–,–,inactive,–
CC1=NN(c2ccc(S(=O)(=O)O)cc2)C(=O)C1N=Nc1ccccc1 (configuration not stated),inactive,inactive,inactive,inactive,–,inactive,inactive,–,–,inactive,inactive,–,30.6 µM (active),inactive,–,–,–,–,–,–
NC(Cc1c[nH]c2ccccc12)C(=O)O (configuration not stated),inactive,inactive,inactive,inactive,inactive,inactive,inactive,inactive,–,inactive,inactive,inactive,inactive,inactive,inactive,–,–,–,–,–
CC(=O)Nc1ncc([N+](=O)[O-])s1,inactive,inactive,inactive,inactive,inactive,inactive,inactive,inactive,inactive,inactive,–,–,inactive,–,inactive,inactive,–,–,–,–
CCCCC(CC)C(=O)OC(C)C (configuration not stated),inactive,inactive,inactive,inactive,inactive,inactive,inactive,inactive,inactive,–,inactive,–,inactive,–,inactive,–,–,–,–,–
Cc1ccccc1C(=O)N1CC/C(=N\OS(=O)(=O)O)c2ccc(Cl)cc21,inactive,inactive,inactive,inactive,inactive,inactive,inactive,inactive,inactive,inactive,inactive,inactive,inactive,–,–,–,–,–,–,-2.19% [at 7.66 µM]
Oc1ccccc1Cc1ccccc1O,–,inactive,inactive,inactive,inactive,inactive,inactive,inactive,inactive,inactive,30.6 µM (active),–,inactive,–,–,–,–,–,inactive,–
